Source: PubChem BioAssay (Tox21)
Results filed as inconclusive are left out. Unmarked numbers belong to inactive results. Calls of active or inactive are those of the source. Calls follow the shape of the dose curve; as a rule, active = well fitted curve in the direction sought with a large enough effect in the signal ratio in the repeat runs (not every such curve was filed as active); inconclusive = weak or mixed curves, or a change in a side signal; inactive = no such curve, though single readings can be large or run the other way; the % refers to the signal ratio.

assay: qHTS assay to identify small molecule agonists of the NFkB signaling pathway (AID 1159509); details: NFkB-bla ME-180 cells, beta-lactamase FRET ratio, 5 h; series mostly up to 61 µM
Text: National Center for Advancing Translational Sciences [NCATS]
NIH Chemical Genomics Center [NCGC]
U.S. Environmental Protection Agency [EPA]
National Institutes of Environmental Health Sciences [NIEHS]
National Toxicology Program [NTP]
U.S. Food and Drug Administration [FDA]
Transcription factors and their stimulated target gene expression play pivotal roles across many cellular processes including responses to environmental stimuli. Proper regulation of associated pathways is critical to maintain cell health and function. Constitutive activation of transcription factor pathways has been implicated in tumors as it may block cellular functions such as apoptosis and lead to invasion and metastasis. One important transcription factor that stimulates gene expression in response to cytokines, UV radiation, and other stimuli is nuclear factor-kappa B (NFkB). To measure activation of the NFkB pathway, the CellSensor NFkB-bla ME-180 cell line (Life Technologies, Carlsbad, CA) that stably expresses beta-lactamase reporter gene under the regulation of a NF-kB response element was used. This assay allows measurement of the NFkB pathway activity induced by compounds in a ME-180 cell line. This system quantitates NF-kB activity using a FRET-based assay system where beta-lactamase expression disrupts FRET, allowing for fluorescent measurement of activity. This cell line has been used to screen the Tox21 10K compound library and to identify compounds that induce the NFkB pathway activity.
Tox21 Assay Protocol Summary:
NFkB-bla ME-180 cells were dispensed at 2,000 cells/6 uL of assay medium per well into black wall/clear-bottom 1536-well plates using a Multidrop Combi (ThermoFisher Scientific, Waltham, MA) dispenser. After the assay plates were incubated at 37 C and 5% CO2 for an overnight, 23 nL of compounds dissolved in DMSO, positive controls or DMSO only was transferred to the assay plate by a Pintool station (Kalypsys, San Diego, CA). The assay plates were incubated at 37 C and 5% CO2 for 5 hr. One uL of LiveBLAzer B/G FRET substrate (Life Technologies) was added using a Flying Reagent Dispenser (Aurora Discovery, San Diego, CA) and the plates were incubated at room temperature for 1.5 hr. Fluorescence intensity (405 nm excitation, 460 nm and 530 nm emissions) was measured using an Envision plate reader (PerkinElmer, Shelton, CT).
% is scaled to controls: 0 for no effect and ±100 for the full control effect.

Q: With `C=CCOC(=O)COCCC(C)C` as the molecule, how does the outcome read?
A: inactive

Q: Which outcome does the source give for `O=C(C(=O)c1ccco1)c1ccco1` here?
A: inactive

Q: With `O=C1OC(=O)c2c(Br)c(Br)c(Br)c(Br)c21` as the molecule, how does the outcome read?
A: inactive

Q: With `O=C1NC(=O)c2cccc3cccc1c23` as the molecule, how does the outcome read?
A: inactive

Q: Which outcome does the source give for `CC(C)COC(=O)c1ccc(O)cc1` here?
A: inactive

Q: With `CC(C)N=C=NC(C)C` as the molecule, how does the outcome read?
A: inactive

Q: Which outcome does the source give for `O[C@@H](CNC[C@H](O)[C@H]1CCc2cc(F)ccc2O1)[C@@H]1CCc2cc(F)ccc2O1` here?
A: inactive

Q: For `COC(=O)Nc1nc2ccc(C(=O)C3CC3)cc2[nH]1`, which outcome is on record?
A: inactive

Q: With `c1ccc(CNc2ncnc3c2ncn3C2CCCCO2)cc1` (stereo not given) as the molecule, how does the outcome read?
A: inactive

Q: Which activation does the source give for `CC1=CC[C@@H]2C[C@H]1C2(C)C` here?
A: -0.527% [at 15.1 µM]

Q: For `O=C(O)c1cccc(Oc2ccccc2)c1`, which outcome is on record?
A: inactive

Q: With `CC(=O)NCCO` as the molecule, how does the outcome read?
A: inactive

Q: For `O=C(O)CO`, which outcome is on record?
A: inactive

Q: Which outcome does the source give for `CN1CCCN(C(c2ccccc2)c2ccc(Cl)cc2)CC1` (stereo not given) here?
A: inactive

Q: Which outcome does the source give for `CC(=O)NNC(C)=O` here?
A: inactive

Q: With `CC(CN(CCN(CC(C)OCCO)CC(C)OCCO)CC(C)OCCO)OCCO` (stereo not given) as the molecule, how does the outcome read?
A: inactive

Q: For `CCCCCCCCCCCCCCCCCC(=O)OCC(CC)CCCC` (stereo not given), which outcome is on record?
A: inactive

Q: With `CC(C)(C)NCC(O)COc1cccc2c1C[C@H](O)[C@H](O)C2` (stereo not given in full) as the molecule, how does the outcome read?
A: inactive

Q: For `Cc1cn([C@H]2C[C@H](F)[C@@H](CO)O2)c(=O)[nH]c1=O`, which outcome is on record?
A: inactive

Q: For `CC(=O)C(C)=O`, which outcome is on record?
A: inactive

Q: For `CNCc1ccc(NC(=O)c2c[nH]c3c2C(=O)CCC3)cc1`, which outcome is on record?
A: inactive

Q: With `O=CNNC=O` as the molecule, how does the outcome read?
A: inactive

Q: For `Cc1cc(CCC(=O)OCCOCCOCCOC(=O)CCc2cc(C)c(O)c(C(C)(C)C)c2)cc(C(C)(C)C)c1O`, which outcome is on record?
A: inactive

Q: With `Nc1ccc(NC(=O)c2ccc(N)cc2)cc1` as the molecule, how does the outcome read?
A: inactive

Q: For `c1ccc2sc(SSc3nc4ccccc4s3)nc2c1`, which outcome is on record?
A: inactive

Q: Which outcome does the source give for `C=C(C)C(=O)OCCC(F)(F)C(F)(F)C(F)(F)C(F)(F)C(F)(F)C(F)(F)F` here?
A: inactive

Q: Which outcome does the source give for `O=C(O)CCC(=O)c1ccc(-c2ccccc2)cc1` here?
A: inactive

Q: For `O=C(O)c1cccc(C[C@@H]2COc3ccc(OCc4nc5cc(F)ccc5s4)cc3[C@@H]2O)c1`, which outcome is on record?
A: inactive

Q: Which outcome does the source give for `CC(C)OC(=O)c1ccccc1C(=O)OC(C)C` here?
A: inactive

Q: For `Nc1nc(-c2ccc([N+](=O)[O-])cc2)cs1`, which outcome is on record?
A: inactive

Q: For `CC(C)(O)c1coc(S(=O)(=O)NC(=O)Nc2c3c(cc4c2CCC4)CCC3)c1`, which outcome is on record?
A: inactive

Q: With `CC(C)C1CCC(C(=O)N[C@H](Cc2ccccc2)C(=O)O)CC1` (stereo not given in full) as the molecule, how does the outcome read?
A: inactive

Q: With `[Cl][Nd]([Cl])[Cl]` as the molecule, how does the outcome read?
A: inactive

Q: With `O=C(O)CNC(=O)c1ccccc1I` as the molecule, how does the outcome read?
A: inactive

Q: For `CCCCOC(=O)CCCCC(=O)OCCCC`, which outcome is on record?
A: inactive

Q: For `O=C(O)CCC(=O)OC[C@@H](NC(=O)C(Cl)Cl)[C@H](O)c1ccc([N+](=O)[O-])cc1`, which outcome is on record?
A: inactive

Q: For `CCOC(=O)Oc1ccc(CCNC(=O)[C@H](CCSC)NC(C)=O)cc1OC(=O)OCC`, which outcome is on record?
A: inactive

Q: With `CC(C)(C)S` as the molecule, how does the outcome read?
A: inactive

Q: For `COc1cc(NCc2ccc3nc(N)nc(N)c3c2C)cc(OC)c1OC`, which outcome is on record?
A: inactive

Q: Which activation does the source give for `CCC(Cl)CC(Cl)C(Cl)C(Cl)C(Cl)C(C)Cl` (stereo not given) here?
A: -0.489% [at 15.1 µM]
